SMILES strings stand for the structures. A number with no mark means an inactive call. Inconclusive results are not listed. Active and inactive are the calls of the source. Unless noted, calls come from the whole dose curve.

A short description of assay [1]: Nuclear factor erythroid 2-related factor 2/antioxidant responsive element (Nrf2/ARE) small molecule agonists: qHTS cell viability counter screen in human keratinocytes (AID 1919968; active = well fitted curve in the direction sought with a large enough effect in the repeat runs; an effect the other way counts as inactive or inconclusive; note: nearly all actives have a fitted effect of over 55% in size). Summed up:
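KeratinoSens cells (HaCaT keratinocytes stably carrying an ARE-luciferase reporter) were seeded at 1,500 cells/well and rested 5 h at 37 C/5% CO2. They were then exposed to compounds in DMSO for 23 h. Viability was read by CellTiter-Fluor fluorescence after 1 h.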
(In general: In qHTS, concentration-response curves come from the screen itself.)

Assay [2] is described as follows: Nuclear factor erythroid 2-related factor 2/antioxidant responsive element (Nrf2/ARE) small molecule agonists: luciferase reporter gene qHTS assay in human keratinocytes (AID 1919969). Note: nearly all actives have a fitted effect of over 35% in size. A general note: Reporter assays use an easily measured gene product as a stand-in for the process of interest.
Assay [3] has as its target Gonadotropin-releasing hormone receptor (Homo sapiens) (UniProt P30968). Briefly: Human gonadotropin-releasing hormone receptor (GnRHR) small molecule agonists, calcium flux assay in GnRHR-HEK293 cells (AID 1920063). Note: nearly all actives have a fitted effect of over 35% in size. The procedure, abridged:
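HEK293 cells stably expressing human GnRHR were plated 18 h at 37 °C, loaded with calcium dye 1 h at 37 °C, then given compound in agonist mode; fluorescence (Ex/Em 480/540) read kinetically for 3 min at 1 s intervals.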

Assay [4] concerns the target KiSS-1 receptor (Homo sapiens) (UniProt Q969F8). Briefly: Human kisspeptin (KISS1R) small molecule agonists, calcium flux assay in KISS1R-HEK293 cells (AID 1920064; active = well fitted curve in the direction sought with a large enough effect in the repeat runs; an effect the other way counts as inactive or inconclusive). Summed up:
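HEK293 cells stably expressing human KISS1R were plated 18 h at 37 °C, loaded with calcium dye for 1 h at 37 °C, then given compound by pin tool. Fluorescence (Ex/Em 480/540) was read kinetically for 3 min.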
For orientation: A change in cytosolic calcium serves as a functional read-out for many receptors and channels.

A short description of assay [5]: G protein-coupled receptor (GPCR) small molecule agonists, calcium flux assay: HEK293 wild type cell line counter screen (AID 1920065). Summed up: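 Cells were plated and cultured 18 h at 37 C/5% CO2, then loaded with calcium dye for 1 h at 37 C. Compounds in DMSO were pin-transferred in agonist mode, and fluorescence (Ex/Em 480/540) was read kinetically for 3 min at 1 s intervals.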

Assay [6] in a line: p53 small molecule agonists, cell-based qHTS assay with human liver microsomes: qHTS cell viability counter screen (AID 1963579). Note: nearly all actives have a fitted effect of over 45% in size. Summed up:
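Metabolic activation used human liver microsomes and NADPH, both 0.5 mg/mL final, over 16 hours at 37 C on p53RE-bla cells (4,000/well). Cytotoxicity measured by CellTiter-Glo luminescence, 30 min at room temperature.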

Assay [7] can be described thus: p53 small molecule agonists, cell-based qHTS assay with rat liver microsomes: qHTS cell viability counter screen (AID 1963580). Note: nearly all actives have a fitted effect of over 45% in size. The procedure, abridged:
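In HCT-116 cells carrying a p53 response element-bla reporter, compounds were metabolically activated in situ by rat liver microsomes with NADPH over 16 h. Cell ATP content then served as the cytotoxicity measure.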

Assay [8] in a line: p53 small molecule agonists, cell-based qHTS assay: qHTS cell viability counter screen (AID 1963581). Note: nearly all actives have a fitted effect of over 45% in size. Summed up: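 p53RE-bla HCT-116 cells were exposed to compounds for 16 h at 37 C; after the beta-lactamase FRET read in the same wells, CellTiter-Glo was added and luminescence (intracellular ATP) read after 30 min at room temperature.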
The target in assay [9] is 5-hydroxytryptamine receptor 2A (Homo sapiens) (UniProt P28223). Briefly: 5-hydroxytryptamine receptor 2A (HTR2A) small molecule agonists, cell-based qHTS assay (AID 1963587). Note: nearly all actives have a fitted effect of over 30% in size. The procedure, abridged: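 HTR2A-CHO cells, plated 18 h at 37 C/5% CO2, dye-loaded 1 h at 37 C; compounds in DMSO added by pin tool (agonist mode). Intracellular calcium flux read as kinetic fluorescence on FDSS over 2 min at 1 s intervals.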
Chain of 5-hydroxytryptamine receptor 2A (Homo sapiens) (P28223 whole entry, looked up): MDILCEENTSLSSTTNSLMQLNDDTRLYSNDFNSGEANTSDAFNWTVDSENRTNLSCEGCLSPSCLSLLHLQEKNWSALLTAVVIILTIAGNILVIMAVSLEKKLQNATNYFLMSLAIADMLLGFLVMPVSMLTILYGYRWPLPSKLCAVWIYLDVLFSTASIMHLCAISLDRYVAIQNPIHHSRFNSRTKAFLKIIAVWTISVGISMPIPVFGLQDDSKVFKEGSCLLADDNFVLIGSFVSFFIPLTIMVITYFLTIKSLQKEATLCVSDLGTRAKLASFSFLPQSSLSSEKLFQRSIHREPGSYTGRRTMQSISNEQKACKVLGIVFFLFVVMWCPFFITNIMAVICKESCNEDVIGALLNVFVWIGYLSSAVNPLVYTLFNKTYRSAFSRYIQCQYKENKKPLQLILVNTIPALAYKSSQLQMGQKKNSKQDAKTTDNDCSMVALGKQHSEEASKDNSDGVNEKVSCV

The target of assay [10] is Muscarinic acetylcholine receptor M1 (Homo sapiens) (UniProt P11229). Briefly: Cholinergic receptor muscarinic 1 (CHRM1) small molecule antagonists, cell-based qHTS assay (AID 1963588). Note: nearly all actives have a fitted effect of over 40% in size. Summed up: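 CHRM1-CHO calcium-flux assay, antagonist mode. Cells were seeded 18 h, dye-loaded 1 h at 37 C and given compound for 5 min at RT, then acetylcholine was added at 50nM. FDSS fluorescence was read 3 min; 15 concentrations, three runs.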
Chain of Muscarinic acetylcholine receptor M1 (Homo sapiens) (P11229 whole entry, looked up): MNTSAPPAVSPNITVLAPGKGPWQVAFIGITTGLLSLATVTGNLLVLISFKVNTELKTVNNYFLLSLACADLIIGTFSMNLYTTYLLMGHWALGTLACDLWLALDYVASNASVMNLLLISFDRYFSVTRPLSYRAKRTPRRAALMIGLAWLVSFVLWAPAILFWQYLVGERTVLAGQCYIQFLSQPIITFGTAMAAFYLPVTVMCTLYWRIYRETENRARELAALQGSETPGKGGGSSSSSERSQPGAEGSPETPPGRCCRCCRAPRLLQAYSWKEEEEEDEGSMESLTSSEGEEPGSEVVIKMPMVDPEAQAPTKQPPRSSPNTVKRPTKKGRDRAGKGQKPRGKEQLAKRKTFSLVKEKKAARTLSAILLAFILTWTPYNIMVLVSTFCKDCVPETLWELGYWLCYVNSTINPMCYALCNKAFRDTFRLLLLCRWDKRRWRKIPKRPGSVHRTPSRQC

The target is the same in assay [11]. The assay is described as follows: Cholinergic receptor muscarinic 1 (CHRM1) small molecule agonists, cell-based qHTS assay (AID 1963589). Note: nearly all actives have a fitted effect of over 35% in size. The procedure, abridged: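 CHO cells stably expressing human CHRM1, seeded 18 h at 37 C/5% CO2, dye-loaded 1 h at 37 C, then given compound in agonist mode; intracellular calcium fluorescence read kinetically at 1 s intervals. Fifteen concentrations, three independent runs.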

A short description of assay [12]: cAMP Responsive Elements (CRE) small molecule agonists, cell-based qHTS assay (AID 1963590). The procedure, abridged:
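CRE-bla HEK 293T cells in DMEM with 10% dialyzed FBS, NEAA, pyruvate and 25 mM HEPES were plated 18 h at 37 C/5% CO2, then exposed to compounds in DMSO for 3 h before LiveBLAzer B/G FRET substrate addition.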

For assay [13], the target named is Beta-2 adrenergic receptor (Homo sapiens) (UniProt P07550). The assay is described as follows: Adrenergic beta2 receptor (ADRB2) small molecule antagonists, cell-based qHTS assay (AID 1963592). Note: series mostly up to about 92 µM; nearly all actives have a fitted effect of over 50% in size. Summed up: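 Cells (CHO, stable ADRB2 overexpression) incubated 18-20hr at 37C; compounds added from DMSO; agonist mix (1nM isoproterenol, 100uM IBMX, 25uM Ro-20-1724) added; 0.5hr RT; d2-cAMP and anti-cAMP-cryptate added; 1hr RT; 665/615 nm read.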
Chain of Beta-2 adrenergic receptor (Homo sapiens) (P07550 whole entry, looked up): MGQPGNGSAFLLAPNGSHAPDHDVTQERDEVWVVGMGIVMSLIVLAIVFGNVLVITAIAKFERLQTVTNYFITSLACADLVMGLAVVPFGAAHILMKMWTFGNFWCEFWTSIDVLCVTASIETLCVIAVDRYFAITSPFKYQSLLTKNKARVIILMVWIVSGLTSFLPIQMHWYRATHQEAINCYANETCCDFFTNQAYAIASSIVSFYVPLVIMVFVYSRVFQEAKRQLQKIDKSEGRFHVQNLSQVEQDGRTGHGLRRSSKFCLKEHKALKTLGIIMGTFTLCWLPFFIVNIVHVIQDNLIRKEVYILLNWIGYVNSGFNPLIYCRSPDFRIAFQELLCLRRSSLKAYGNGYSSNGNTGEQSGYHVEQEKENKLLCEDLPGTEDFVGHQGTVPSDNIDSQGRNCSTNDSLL

In assay [14] the target is D(2) dopamine receptor (Homo sapiens) (UniProt P14416). The assay is described as follows: Dopamine D2 receptor (DRD2) small molecule agonists, cell-based qHTS assay (AID 1963594). Note: nearly all actives have a fitted effect of over 35% in size. The procedure, abridged: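 HEK293 cells stably expressing DRD2 were cultured 24 h at 37 C, then given Ro20-1724 (0.1 mM final) and compounds for 10 min at room temperature. NKH477 (200nM) was then added for 30 min. cAMP was read by HTRF.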
Chain of D(2) dopamine receptor (Homo sapiens) (P14416 whole entry, looked up): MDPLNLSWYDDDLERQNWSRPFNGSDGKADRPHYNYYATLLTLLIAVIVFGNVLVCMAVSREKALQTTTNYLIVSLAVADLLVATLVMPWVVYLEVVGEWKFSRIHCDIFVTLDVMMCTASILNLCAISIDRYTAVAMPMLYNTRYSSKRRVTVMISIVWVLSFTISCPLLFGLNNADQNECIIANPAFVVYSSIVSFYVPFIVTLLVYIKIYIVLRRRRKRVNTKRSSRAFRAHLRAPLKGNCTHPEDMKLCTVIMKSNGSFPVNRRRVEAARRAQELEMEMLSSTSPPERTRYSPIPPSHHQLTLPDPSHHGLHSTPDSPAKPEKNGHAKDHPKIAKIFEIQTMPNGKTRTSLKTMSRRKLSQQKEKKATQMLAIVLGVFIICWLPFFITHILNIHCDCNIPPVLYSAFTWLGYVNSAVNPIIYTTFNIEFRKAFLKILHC

Assay [15] is described as follows: cAMP Responsive Elements (CRE) small molecule antagonists, cell-based qHTS assay (AID 1963591; active = well fitted inhibition curve with a large enough effect in the signal ratio in the repeat runs, not every such curve was filed as active; the % refers to the signal ratio). The procedure, abridged: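 CRE-bla HEK293T cells were plated 18 h at 37 °C/5% CO2, pinned with compound in DMSO, then stimulated with NKH477 at 0.25 uM final for 3 h. LiveBLAzer B/G FRET substrate was added and plates incubated 2 h at room temperature.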
The target of assay [16] is Beta-2 adrenergic receptor (Homo sapiens) (UniProt P07550). Briefly: Adrenergic beta2 receptor (ADRB2) small molecule agonists, cell-based qHTS assay (AID 1963593).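 Note: CHO cells stably overexpressing human ADRB2.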 Summed up:
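CHO cells stably over-expressing ADRB2 were plated overnight at 37C, then dosed with compounds plus a stimulation mix containing 100uM IBMX and 25uM Ro-20-1724 for 0.5hr at room temperature. cAMP was measured by HTRF competition, 1hr.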

For assay [17], the target named is D(2) dopamine receptor (Homo sapiens) (UniProt P14416). Briefly: Dopamine D2 receptor (DRD2) small molecule antagonists, cell-based qHTS assay (AID 1963595; active = well fitted inhibition curve with a large enough effect in the signal ratio in the repeat runs, with a control signal flat; the % refers to the signal ratio; note: potency is the fitted concentration of half-maximal effect). Summed up:
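In this cell-based antagonist screen, compounds act for 10 min at room temperature before a 30 min challenge with 12 nM quinpirole and 200 nM NKH477. cAMP is quantified by HTRF competition in DRD2-HEK293 cells containing 0.1 mM Ro20-1724.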

Chain of Gonadotropin-releasing hormone receptor (Homo sapiens) (P30968 whole entry, looked up): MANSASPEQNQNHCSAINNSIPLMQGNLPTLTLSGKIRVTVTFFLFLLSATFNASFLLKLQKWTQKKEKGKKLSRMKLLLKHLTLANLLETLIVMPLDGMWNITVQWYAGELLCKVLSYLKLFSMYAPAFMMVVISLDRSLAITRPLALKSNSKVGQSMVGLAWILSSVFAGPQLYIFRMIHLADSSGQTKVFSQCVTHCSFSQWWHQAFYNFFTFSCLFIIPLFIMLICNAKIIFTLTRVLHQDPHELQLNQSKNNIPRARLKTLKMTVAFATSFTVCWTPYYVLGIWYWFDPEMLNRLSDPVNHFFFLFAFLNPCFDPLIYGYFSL
Chain of KiSS-1 receptor (Homo sapiens) (Q969F8 whole entry, looked up): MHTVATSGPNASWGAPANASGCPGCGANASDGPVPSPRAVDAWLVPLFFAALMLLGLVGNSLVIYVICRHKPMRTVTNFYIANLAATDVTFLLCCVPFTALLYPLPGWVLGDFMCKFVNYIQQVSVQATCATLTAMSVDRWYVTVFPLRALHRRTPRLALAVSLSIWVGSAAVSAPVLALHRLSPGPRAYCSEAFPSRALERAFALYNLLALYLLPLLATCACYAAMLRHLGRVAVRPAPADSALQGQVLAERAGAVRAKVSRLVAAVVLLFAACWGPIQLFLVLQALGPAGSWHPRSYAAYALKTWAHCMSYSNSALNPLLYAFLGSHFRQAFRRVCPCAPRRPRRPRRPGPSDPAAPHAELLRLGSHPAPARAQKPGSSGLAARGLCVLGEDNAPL

Regarding `NC(N)=NS(=O)(=O)c1ccc(N)cc1`, the Potency entry in [1], in assay [2], in assay [3], in [4], in assay [5] and in assay [6] was “inactive” throughout. Besides, the Potency entry in assay [7], in assay [8], in assay [9], in [10], in assay [11] and in assay [12] was “inactive” throughout. For the same compound, the Potency result in assay [13] and in assay [14] was “inactive” each time.

`CC(CCc1ccc2c(c1)OCO2)NN` (configuration not stated): the Potency result in assay [1], in assay [2], in assay [3], in assay [4], in [5] and in assay [6] was “inactive” in each case. Moreover, the Potency entry in assay [7], in assay [8], in assay [9], in assay [11], in [12] and in [15] was “inactive” throughout. Besides, the Potency result in [13], in assay [16], in assay [14] and in assay [17] was “inactive” each time.

For the compound `CCC1Nc2cc(Cl)c(S(N)(=O)=O)cc2S(=O)(=O)N1` (configuration not stated), the Potency entry in assay [1], in assay [2], in [3], in assay [4], in assay [5] and in assay [6] was “inactive” each time. Besides, the Potency entry in assay [7], in assay [8], in [9], in [10], in assay [11] and in assay [12] was “inactive” in each case. Also, the Potency result in assay [14] and in assay [17] was “inactive” each time.

Consider `CN1CCC(=C2c3ccccc3CCc3cccnc32)CC1`, for which the Potency entry in assay [1], in assay [2], in [3], in [4], in assay [5] and in [6] was “inactive” each time. Also, the Potency result in assay [7], in assay [8], in assay [9], in [11], in assay [12] and in assay [15] was “inactive” in each case. Besides, the Potency entry in assay [13] and in [14] was “inactive” in each case. Also, in assay [17], the Potency was 29.8 µM (active).

For the compound `COc1cc2nc(N(C)CCCNC(=O)C3CCCO3)nc(N)c2cc1OC` (configuration not stated), the Potency result in assay [1], in assay [2], in [3], in [4], in [5] and in assay [6] was “inactive” in each case. The Potency result in [7], in [8], in [9], in assay [11], in [12] and in [15] was “inactive” each time. For the same compound, the Potency entry in assay [13], in assay [16], in assay [14] and in assay [17] was “inactive” each time.

Turning to `O=c1cc(O)c(Cl)c[nH]1`, the Potency entry in assay [1], in assay [2], in assay [3], in assay [4], in [5] and in [6] was “inactive” in each case. For the same compound, the Potency result in [7], in [8], in [9], in assay [10], in assay [12] and in [15] was “inactive” each time. The Potency result in assay [13] and in [14] was “inactive” throughout.

Consider `CCOCCn1c(N2CCCN(C)CC2)nc2ccccc21`, for which the Potency result in [1], in [2], in [3], in assay [4], in assay [5] and in assay [6] was “inactive” throughout. Besides, the Potency entry in assay [7], in assay [8], in [9], in assay [11], in assay [12] and in assay [13] was “inactive” each time. In addition, the Potency result in assay [16], in assay [14] and in assay [17] was “inactive” each time.

With `Cc1ccc(C(N)=O)cc1N`, the Potency entry in assay [1], in assay [2], in assay [3], in assay [4], in [5] and in [6] was “inactive” in each case. Also, the Potency result in [7], in assay [8], in assay [9], in [10], in assay [11] and in assay [12] was “inactive” each time. Also, the Potency result in assay [15], in [13], in [16], in [14] and in assay [17] was “inactive” throughout.

Consider `N=C(N)S(=O)O`, for which the Potency result in assay [1], in assay [2], in assay [3], in assay [4], in assay [5] and in assay [6] was “inactive” each time. Besides, the Potency entry in [7], in [8], in assay [9], in assay [10], in assay [11] and in [12] was “inactive” each time. For the same compound, the Potency result in [15], in [13], in [14] and in assay [17] was “inactive” in each case.
